The list is not random: actives were taken first. Their share in the collection is about 14%.
HCMV antiviral = inhibitors of human cytomegalovirus. actives 4.5% (n = 410,000). AID 1259415. HFF cells, HCMV-luciferase reporter, 72 h; active compounds read low. activity change, negative = inhibition, % at 57.5 µM; in the data active = activity change below about -60%; inconclusive = no clear call, values can overlap the other calls; inactive = above about -39%
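Two-dose cell screen: HFF monolayers treated with compounds and infected with luciferase-expressing HCMV at 1 PFU/cell, 72 h at 37C, then lysed for luciferase measurement.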
Giardia FBPA inh = inhibitors of Giardia lamblia fructose-1,6-bisphosphate aldolase. A8B2U2. purified Giardia FBPA. Potency, µM (titrated, usually from 59.6 µM), without a hit: top-dose activity, negative = inhibition, actives largely listed as inhibitors. actives 0.71% (n = 290,000); note: potency is the fitted concentration of half-maximal effect; nearly all actives have a fitted effect of over 55% in size
Target sequence (A8B2U2 whole entry, looked up): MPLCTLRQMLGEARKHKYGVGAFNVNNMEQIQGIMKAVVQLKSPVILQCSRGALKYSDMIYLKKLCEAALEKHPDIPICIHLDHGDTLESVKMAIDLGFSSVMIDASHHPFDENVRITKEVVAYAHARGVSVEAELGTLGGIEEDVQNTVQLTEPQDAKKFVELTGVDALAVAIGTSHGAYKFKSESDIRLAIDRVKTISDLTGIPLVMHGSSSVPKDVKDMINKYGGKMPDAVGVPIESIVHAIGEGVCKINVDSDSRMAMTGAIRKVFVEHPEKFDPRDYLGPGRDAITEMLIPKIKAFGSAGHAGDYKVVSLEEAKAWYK
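Giardia FBPA (40 nM reagent) was preincubated 10 min at RT with compound (up to 57.5 uM final), then substrate plus GAPDH/TPI/NAD/arsenate coupling system with diaphorase/resazurin was added; resorufin fluorescence (525/598 nm) was read after 20 min.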
Pf growth 96h = P. falciparum growth inhibition at 96 hour, primary screen for plastid delayed-death inhibitors. P. falciparum luciferase reporter growth, 96 h. Potency, µM (doses to about 28.7 µM), for inactives: top-dose activity change, negative = inhibition, actives largely listed as inhibitors. actives 6.9% (n = 320,000). AID 504834; note: potency is the fitted concentration of half-maximal effect
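96 h incubation, 37 C, 5% CO2, of luciferase-reporter P. falciparum-infected RBCs (2% hematocrit, 0.05% parasitemia final) with test compounds; endpoint luminescence.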
Pf growth 48h = P. falciparum growth inhibition at 48 hours (one generation); P. falciparum luciferase growth in erythrocytes, 48 h; Potency, µM (series often up to 28.7 µM), for the others: at the highest dose activity change, negative = inhibition, hits mostly inhibitors; AID 504832; actives 5.9% (n = 310,000); note: potency is the fitted concentration of half-maximal effect
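Parasite viability was followed by luminescence of a genomically integrated firefly luciferase. Cultures held 0.1% parasitemia at 2% hematocrit (final), incubated under 5% CO2 at 37 C.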
Sm TGR block = blocks Schistosoma mansoni thioredoxin glutathione reductase; actives 3% (n = 360,000); purified TGR, DTNB reduction, TNB absorbance 405 nm; Potency, µM (top dose mostly 114 µM), for inactives: at the highest dose activity change, negative = inhibition, most hits filed as inhibitors; AID 485364; note: potency is the fitted concentration of half-maximal effect; nearly all actives have a fitted effect of over 60% in size
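First, TGR (20 nM dispensed) and NADPH were mixed with compound. Second, a 15 min room-temperature incubation followed. Third, further NADPH and then DTNB were added to start the reaction. Finally, TNB absorbance was monitored kinetically.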
* hit, by the source's call; ? = inconclusive; . = not tested or not shown; [ ] = remark or other dose. Unless noted, calls come from the whole dose curve; as a rule, active = well fitted curve in the direction sought with a large enough effect; inconclusive = small, poorly fitted or top-dose-only effect, or another doubt; inactive = no such curve, though single readings can be large; an effect the other way counts as inactive or inconclusive. % is set by controls: 0 for no effect and ±100 for the full control effect.

SMILES	HCMV antiviral	Giardia FBPA inh	Pf growth 96h	Pf growth 48h	Sm TGR block
Cc1ccc(C2(C)NC(=O)N(CC(=O)NCc3cccc(Cl)c3)C2=O)cc1 (stereo not given)	-36.0	-10.4%	-2.9%	?	5.2%
C/C(=N\NC(=O)c1cccc2ccccc12)c1cccs1	52.7	?	100.0%	81.6%	-31.8%
CCCOC(=O)c1ccc(Oc2cn[nH]c2-c2ccc(O)cc2O)cc1	?	2.0%	13.1µM*	?	-10.2%
O=C(Nc1nnc([C@@H]2C[C@H](O)[C@@H](CO)O2)s1)c1cccc(OC(F)(F)F)c1	-84.2*	.	.	.	.
COc1ccccc1N(CC(=O)Nc1ccccc1C)S(C)(=O)=O	-60.9*	-0.9%	54.0%	-26.6%	-0.2%
COCc1nnc(NC(=O)C2CC(=O)N(c3ccc(C)c(Cl)c3)C2)s1 (stereo not given)	1.4	.	?	1.9%	-4.0%
O=c1c2ccccc2nc(SCc2cn3ccsc3n2)n1-c1ccc(F)cc1	-77.4*	5.1%	?	?	9.0%
CCOc1cc(N2CCOCC2)c(OCC)cc1NC(=O)c1cnccn1	2.3	.	.	.	.
Cc1noc(C)c1CSc1nc2sc3c(c2c(=O)n1C)CCCC3	?	-0.5%	1.65µM*	.	7.6%
Cc1nc(NCc2ccc3c(c2)OCO3)c2nnn(Cc3ccccc3)c2n1	-30.6	-2.9%	11.7µM*	2.7%	4.6%
FC(F)(F)c1nc(-c2ccncc2)ncc1-c1nnnn1-c1ccccc1	3.2	.	?	?	1.8%
COc1ccccc1OCc1nc(C#N)c(NCCCn2ccnc2)o1	?	1.6%	2.2%	-7.2%	44.7µM*
COc1ccc(C(C(=O)NC(C)(C)C)N(CCc2ccccc2)C(=O)CCC(=O)Nc2cc(C)on2)cc1 (stereo not given)	0.7	-0.5%	1.8%	11.7µM*	-7.9%
COc1ccc(C2CC(c3ccccc3)Oc3ccc(OC)cc32)cc1 (stereo not given)	.	4.4%	.	.	.
O=C(Nc1cccc(S(=O)(=O)N2CCCCC2)c1)c1c2c(nc3ccccc13)CCN(Cc1ccccc1)C2	-3.8	-4.3%	2.62µM*	2.94µM*	3.0%
O=C(Nc1cc(Br)c(O)c(Br)c1)c1cccc(NC(=O)c2ccco2)c1	26.3	6.1%	7.38µM*	?	?
CC(C)(C)c1ccc(C(=O)Nc2ccc(NC(=O)c3ccco3)cc2)cc1	-83.3*	2.5%	10.4µM*	?	-29.5%
CC1(c2ccc3ccccc3c2)NC(=O)N(CC(=O)N2CCN(Cc3ccc(C#N)cc3)CC2)C1=O (stereo not given)	.	.	-12.7%	?	-27.6%
CCN(CCCNC(=O)Cn1ncc2c([nH]c3ccc(C)cc32)c1=O)Cc1ccccc1	-7.5	3.6%	35.9%	-11.9%	-33.8%
CC(C)(C)Cc1c(-c2cccc(Br)c2)nc2ccc(Cl)cn12	-23.5	.	.	.	.
Cc1cc(C)cc(NC(=S)NCC2CCCO2)c1 (stereo not given)	4.4	3.9%	?	0.2%	-5.0%
CN1CCN(c2ccc(S(=O)(=O)N3CCCCC3)cc2NC(=O)/C=C/c2ccc(OC(F)F)cc2)CC1	-12.8	.	7.38µM*	9.28µM*	-2.8%
Cc1ccc(NC(=S)N(CCN(C)C)Cc2cccs2)cc1	-38.5	0.2%	?	-11.3%	13.4%
COCCNC(=O)Cc1c(C)c2c(cc(C)c3c(C(C)(C)C)coc32)oc1=O	-61.2*	8.3%	?	0.3%[0.00184 µM]	-26.8%
CN1CCN(CCOc2cccc(Cl)c2)CC1	45.0	-8.0%	10.4µM*	67.9%	0.5%
SMILES	HCMV antiviral	Giardia FBPA inh	Pf growth 96h	Pf growth 48h	Sm TGR block
Nc1nc(Cl)c2ncn(C3OC(CO)C(O)C3O)c2n1 (stereo not given)	0.6	0.3%	?	-6.7%	6.4%
COC(=O)[C@@]1(Cc2ccc(F)cc2)[C@H]2c3cc(C(=O)N4CCCC4)n(Cc4c(CO)[nH]cc(C)c4=O)c3C[C@H]2CN1C(=O)c1ccccc1	.	-4.9%	.	.	.
COc1cccc(-c2nn(C)c3sc(C(=O)NCc4ccc(C)o4)cc23)c1	14.4	-13.4%	?	?	8.91µM*
CCc1ccc(-c2nn(-c3ccc(OC)cc3)c3c2cnc2ccc(OC)cc23)cc1	-15.9	.	.	.	21.4%
Cc1cc(C(C)(C)C)cc(C)c1Cn1c2[n+](c3ccc(C(F)(F)F)cc31)CCCCC2	-94.6*	0.8%	?	3.29µM*	-2.2%
CC(C)(C)C(=O)N(Cc1ccc(Cl)cc1)c1cnccn1	-63.7*	0.6%	5.22µM*	3.29µM*	-4.8%
CCOC(=O)c1ccccc1NC(=O)CSc1nnc(Cc2cccn2C)n1-c1ccc(F)cc1	23.3	-0.3%	58.5%	?	-3.5%
CC(=O)n1cc([C@@H]2C=C(C(=O)Nc3ccccc3)O[C@H](OCc3ccc(CO)cc3)C2)c2ccccc21	30.1	-15.5%	5.86µM*	?	7.3%
COc1ccc(OC)c(C2=Nn3c(nnc3-c3ccccc3OC)SC2)c1	.	-10.4%	.	.	.
Cc1ccc(NC(=O)c2ccc(-c3nn(C)c(=O)c4ccccc34)cc2)cc1	-37.5	-4.9%	10.4µM*	.	0.4%
CNC(=S)NNc1nncc2ccccc12	-1.3	-18.6%	?	11.1%	-21.9%
O=c1c2ccccc2nc(SCc2cccc(F)c2)n1Cc1ccco1	?	5.2%	7.1%	?	-17.0%
O=C(c1cccc(C(F)(F)F)c1)N1CCOc2ccccc21	-1.2	-2.2%	0.8%	13.1µM*	5.7%
COC(=O)c1c(-c2ccco2)csc1NC(=O)C1CC=CCC1C(=O)O (stereo not given)	12.2	-1.9%	?	-26.3%	44.7µM*
O=C(CNc1ccc(Cl)cc1)c1ccc(Br)cc1	23.4	-0.6%	?	?	-2.8%
Cc1cc(NC(=O)CS(=O)(=O)c2cn(Cc3cccc(Br)c3)c3ccccc23)no1	-14.0	.	.	.	.
NC(=O)Nn1c(CCC(=O)O)ccc1-c1ccc(F)cc1	-93.3*	-6.8%	5.3%	4.4%	50.1µM*
O=C(CNC(=O)c1cccs1)Nc1ccncc1	-0.9	.	1.7%	7.4%	4.5%
CCn1c(=O)n(CC)c2cc(N3CCCC3)c(NC(=O)c3cc(Cl)ccc3OC)cc21	-20.4	-0.9%	8.28µM*	?	-23.5%
COc1ccc(CCNc2oc(COc3ccccc3F)nc2C#N)cc1OC	-3.4	-2.3%	157.3%	?	?
CCCN(C(=O)CCc1nc(-c2ccccc2F)no1)c1ccc(CC)cc1	-11.5	.	.	.	-4.1%
Cn1cccc1Cc1nnc(SCC(=O)Nc2ccc(F)cc2F)n1-c1ccc(F)cc1	-18.5	8.1%	45.3%	?	?
O=C(CN(CC1CCCO1)C(=O)CNS(=O)(=O)c1ccc(Cl)cc1)NCc1ccco1 (stereo not given)	-4.7	.	?	13.5%	-4.0%
CC(C)Oc1ccc(CNS(=O)(=O)c2ccc(-c3cc(C(F)(F)F)on3)s2)cc1	-2.0	.	.	.	15.5%
